For eleven compounds, composite z-score and z-score results are on record in PubChem BioAssay.

Test [1] deals with Human papillomavirus type 1a protein E7 (residues 44-93). In words: HPV1a E7 fragment binders on microarrays, primary screen, biochemical, small-molecule microarray, residues 44-93, 635 nm fluorescence (AID 1108).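 Note: E7 fragment applied at 1 µg/mL in TBST for 1 h at 4 C; score combines spot fluorescence with its signal to noise ratio.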 The note with it: small-molecule microarray binding, fluorescence 635 nm; higher = more signal.
Test [2] can be described thus: modulators of HCV replicon luciferase signal, primary screen, HCV replication inhibitor project, Huh7 cells, luciferase reporter (AID 1109).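 Note: huh7 hepatoma cells harbouring a luciferase neomycin HCV replicon reporter; luciferase luminescence as measure of HCV replicon replication; test concentration not given here.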 The following applies: 48 h, higher = more signal.
For test [3], the target named is Left-right determination factor 2 (Homo sapiens) (UniProt O00292). In words: LEFTY2 binders on small-molecule microarrays, primary screen, biochemical, small-molecule microarray, 635 nm fluorescence scan (AID 1110). The following applies: LEFTY2 binding, higher = more signal.
Left-right determination factor 2 (Homo sapiens), sequence (O00292 whole entry, looked up): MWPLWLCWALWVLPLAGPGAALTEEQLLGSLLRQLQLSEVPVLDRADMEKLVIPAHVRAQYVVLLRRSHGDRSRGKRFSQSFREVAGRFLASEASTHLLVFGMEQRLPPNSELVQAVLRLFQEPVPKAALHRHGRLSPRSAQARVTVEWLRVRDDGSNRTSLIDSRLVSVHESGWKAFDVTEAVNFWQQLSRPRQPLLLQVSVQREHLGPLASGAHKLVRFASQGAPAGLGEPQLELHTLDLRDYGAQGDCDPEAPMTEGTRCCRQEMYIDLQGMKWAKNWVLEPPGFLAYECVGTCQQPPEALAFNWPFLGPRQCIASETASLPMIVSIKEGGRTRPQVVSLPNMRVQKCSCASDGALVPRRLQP
For test [4], the target named is Calmodulin-1 (Homo sapiens) (UniProt P0DP23). The test is described as follows: CALM1 binders on microarrays, EGTA buffer, profiling panel, biochemical, small-molecule microarray, Cy5-labelled CALM1 (AID 1111).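 Note: labelled calmodulin applied in Tris saline Tween buffer holding calcium plus EGTA and DTT.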 The note with it: Cy5-CALM1 binding fluorescence, higher = more signal.
For test [5] the target is unchanged. In words: calcium-bound CALM1 binders on microarrays, profiling panel, artefact control for SMM control-protein annotation, biochemical, small-molecule microarray, Cy5-labelled CALM1, plus calcium (AID 1112).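 Note: score merges spot fluorescence with signal to noise from triplicate slides.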 The note with it: Cy5-CALM1 binding fluorescence, higher = more signal.
A short description of test [6]: small-molecule microarray binders of probe aWnt5a, primary screen, biochemical, biotinylated probe, 635/667 nm fluorescence (AID 1113).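 Note: score merges 667 nm fluorescence intensity with signal-to-noise per printed feature.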 The note with it: higher = more signal.
The nature of test [7]: small-molecule microarray binders of probe aShh, primary screen, biochemical, biotinylated probe, 635/667 nm fluorescence (AID 1114).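 Note: probe is biotin-labelled aShh protein from a stem cell growth factor screen; measures binding of labelled protein to compounds printed on the slide; score merges feature fluorescence at 667 nm with signal-to-noise.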 The note with it: higher = more signal.
The nature of test [8]: small-molecule microarray binders of probe aNog, primary screen, biochemical, biotinylated probe, 635/667 nm fluorescence (AID 1115).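 Note: probe is biotinylated aNog protein used at 0.15 µg/mL for 1 h at 4 C; z-score combines 667 nm fluorescence of each spot with its signal to noise.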 The note with it: higher = more signal.
Test [9] concerns the target Torsin-1A-interacting protein 1 (Homo sapiens) (UniProt Q5JTV8). In words: LAP1 binders from COS7 cell lysate, primary screen, small-molecule microarray, 635/667 nm fluorescence (AID 1116). The note with it: COS7-hLAP1 lysate binding, 635 nm fluorescence, higher = more signal.
The target in test [10] is Alpha-bungarotoxin (Bungarus multicinctus) (UniProt P60615). The test is described as follows: alpha-bungarotoxin binders on microarray, profiling panel, artefact control for SMM control protein annotation, biochemical, small-molecule microarray, Alexa647 label, 635/667 nm fluorescence (AID 1117). The note with it: alpha-BTX-A647 binding fluorescence, higher = more signal.
Alpha-bungarotoxin (Bungarus multicinctus), sequence (P60615 whole entry, looked up): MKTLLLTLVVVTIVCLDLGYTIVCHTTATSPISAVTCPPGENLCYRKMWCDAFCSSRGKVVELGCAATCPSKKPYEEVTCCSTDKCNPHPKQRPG

Torsin-1A-interacting protein 1 (Homo sapiens), sequence (Q5JTV8 whole entry, looked up): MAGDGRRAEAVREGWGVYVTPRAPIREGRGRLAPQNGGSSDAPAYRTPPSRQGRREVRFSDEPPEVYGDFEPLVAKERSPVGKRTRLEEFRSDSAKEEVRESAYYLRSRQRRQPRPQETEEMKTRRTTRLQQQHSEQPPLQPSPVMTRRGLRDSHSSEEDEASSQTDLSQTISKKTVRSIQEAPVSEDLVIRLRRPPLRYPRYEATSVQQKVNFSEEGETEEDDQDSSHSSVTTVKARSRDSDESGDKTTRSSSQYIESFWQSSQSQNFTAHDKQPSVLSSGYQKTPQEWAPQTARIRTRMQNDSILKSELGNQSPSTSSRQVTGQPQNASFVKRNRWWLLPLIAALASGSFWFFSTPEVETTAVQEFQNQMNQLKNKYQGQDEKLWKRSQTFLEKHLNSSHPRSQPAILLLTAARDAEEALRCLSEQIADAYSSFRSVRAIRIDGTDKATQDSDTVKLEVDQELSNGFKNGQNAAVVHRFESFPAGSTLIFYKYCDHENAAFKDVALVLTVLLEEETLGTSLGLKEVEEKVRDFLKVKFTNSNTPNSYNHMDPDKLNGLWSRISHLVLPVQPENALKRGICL

Take `CO[C@H]1COC(=O)CC=C[C@H](C)[C@@H](NS(=O)(=O)c2ccc(C)cc2)COC(=O)CC=C[C@@H]1C`: the composite z-score in test [1] was 0.0839; in test [3], 0.694; in test [4], -0.46; in test [5] it was -0.521; in [6], -0.0738; in test [7], -0.13. The composite z-score was 0.0613 in test [8], 0.37 in test [9] and -0.153 in test [10]. In addition, in test [2], the z-score was -1.72.

As to `CC(C)=C1C(=O)C(c2ccccc2)=C2CN3C(=O)N(CCc4ccccc4)C(=O)[C@]3(Cc3ccc(F)cc3)[C@H]21`, the composite z-score in test [1] is 0.891; in test [3], -1.67; in [4], 0.327; in [5], 0.32; in test [6], 0.229; in test [7], 0.0431. Moreover, the composite z-score was -0.761 in test [8], -0.248 in [9] and -0.547 in test [10]. For the same compound, the z-score in [2] was -0.864.

On to `COCCCNC(=O)[C@@]1(CCS(=O)(=O)c2ccccc2)N=C(c2ccc(OCCCO)cc2)O[C@H]1c1ccccc1`, for which the composite z-score was 0.432 in [1]; -0.133 in test [3]; 0.361 in test [4]; 0.4 in test [5]; 0.525 in test [6]; 0.179 in test [7]. Besides, the composite z-score in [8] amounted to 2.11; in test [9], 2.95; in test [10], 2.44. For the same compound, the z-score in test [2] was -1.2.

Consider `CO[C@@H]1COC(=O)CC=C[C@@H](C)[C@@H]2C=C[C@H](O)[C@@H](COC(=O)[C@H](C)NC(=O)CC=C[C@H]1C)O2`, for which the composite z-score in test [1] is -1.68; in test [3] it was 0.433; in test [4], -1.52; in test [5] it was -1.99; in test [6], -0.103; in [7], -0.0035. Also, the composite z-score in test [8] is -0.466; in [9], -0.0424; in test [10] it was 0.304. In addition, the z-score in test [2] was -2.12.

Regarding `CCN1C(=O)[C@H]2[C@H]3[C@H](O)C=CC(=O)[C@@H]3CC[C@H]2C1=O`, the composite z-score in test [1] was 0.907; in test [3], 0.503; in test [4] it was 0.0903; in test [5], -0.528; in test [6] it was -0.126; in [7], -0.13. Also, the results for the composite z-score in test [8], in test [9] and in test [10] were 0.0658, 0.694 and 0.45, respectively. Further, the z-score in [2] is 0.305.

On to `C=C(/C(=C/C[C@H](OC(=O)c1ccncc1)c1ccc(OCCO)cc1)c1cnc2ccccc2c1)C(C)C`, for which the composite z-score in [1] was 1.31; in [3], 1.06; in test [4] it was 0.0481; in test [5] it was -0.708; in [6] it was 0.0324; in test [7], 0.13. For the same compound, the composite z-score in test [8] is -0.338; in [9], 2.24; in test [10] it was 1.67. In test [2], the z-score is -2.01.

On to `C=CC[C@]1(C(=O)NCc2ccccc2)N=C(c2ccc(OCCCO)cc2)O[C@H]1c1ccccc1`, for which the composite z-score in [1] was 1.46; in test [3], -0.778; in [4] it was 0.392; in test [5] it was -0.483; in [6] it was -0.0944; in test [7], 0.696. Besides, the composite z-score stood at 0.257 in test [8], 1.62 in [9] and 2.46 in [10]. Moreover, in test [2], the z-score was -2.41.

Take `COCCCNC(=O)[C@@]1(C)c2ccccc2C(=O)N(Cc2ccc(OC(F)(F)F)cc2)[C@H]1c1ccc(CO)cc1`: the composite z-score was -1.56 in test [1]; -0.738 in test [3]; -0.579 in [4]; 0.751 in test [5]; -0.109 in test [6]; -0.2 in [7]. Moreover, the figures for the composite z-score in [8], in test [9] and in test [10] were -0.546, -0.668 and -1.16, respectively. Also, in [2], the z-score is -0.302.

For the compound `COC(=O)[C@H](C)NC(=O)CCC1CC(OC(=O)NCc2cccc3ccccc23)CC2(CCCC(COC(=O)NCC3CCCCC3)O2)O1` (stereo not given in full), the composite z-score is 1.32 in test [1]; 0.776 in test [3]; 0.708 in test [4]; -0.798 in [5]; -0.174 in test [6]; -0.0035 in test [7]. Also, the composite z-score is -0.501 in [8], 0.587 in test [9] and 0.585 in [10]. The z-score in test [2] was -0.411.

Regarding `CC(C)C[C@@H]1NC(=O)[C@H]2C[C@@H](C(=O)NCCCCCCN(C)C)[C@@H](c3cccc(OCCO)c3)N2C1=O`, the composite z-score in [1] is 1.24; in test [3], 1.38; in [4], -2.44; in [5], -1.26; in test [6], -0.0792; in test [7] it was 0.108. The composite z-score was -0.216 in [8], 2.04 in [9] and 1.61 in test [10]. Besides, in test [2], the z-score came to 0.35.

Regarding `CCN1C(=O)[C@H]2[C@H]3[C@H](O)[C@H](O)CC(=NOCC=C(C)CCC=C(C)C)[C@H]3CC[C@H]2C1=O`, the composite z-score in test [1] is 0.614; in [3], 1.01; in [4], -1.01; in test [5] it was -2.13; in test [6], -0.0704; in [7] it was -0.0626. Besides, the composite z-score is 0.161 in test [8], 0.507 in [9] and -0.476 in test [10]. Besides, the z-score in test [2] is -0.504.
